# TSG101-PTAP inh = qHTS Assay for Iinhibitors of HIV-1 Budding by Blocking the Interaction of PTAP/TSG101; Fluorescence polarization, FITC-PTAP peptide / Tsg101 binding; Potency, µM (doses to about 115 µM), inactives show top-dose activity change, negative = inhibition, hits mostly inhibitors; 340,000 tested, under 10 active; active means well fitted inhibition curve with a large enough effect in the main read-out, with a control signal flat, not every such curve was filed as active; inconclusive means small, poorly fitted or top-dose-only effect, or effect the other way, or a change in a side signal; inactive means no such curve, though single readings can be large or run the other way; further: % of control where 0% means no effect
# Target sequence (Q99816 whole entry, looked up): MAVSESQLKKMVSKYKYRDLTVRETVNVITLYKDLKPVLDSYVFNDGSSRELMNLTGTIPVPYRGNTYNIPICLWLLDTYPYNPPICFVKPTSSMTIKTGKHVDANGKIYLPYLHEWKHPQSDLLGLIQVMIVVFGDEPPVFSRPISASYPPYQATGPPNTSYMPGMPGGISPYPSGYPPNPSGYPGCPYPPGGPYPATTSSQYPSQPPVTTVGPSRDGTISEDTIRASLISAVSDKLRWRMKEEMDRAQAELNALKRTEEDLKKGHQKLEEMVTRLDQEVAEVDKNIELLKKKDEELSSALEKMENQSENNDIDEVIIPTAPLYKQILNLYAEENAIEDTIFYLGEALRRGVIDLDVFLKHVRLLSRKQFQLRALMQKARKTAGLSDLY
#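 Fluorescence polarization binding of Tsg101 binding domain (10 uM final) to FITC-labeled PTAP peptide (50 nM final) in HEPES pH 7.5 buffer with NaCl, Tween 20, EDTA, TCEP. Compounds added before peptide; binding 20 min at RT.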
# RGS4 inh = Inhibitors of Regulator of G Protein Signaling (RGS) 4: qHTS | Regulator of G-protein signaling 4 (Homo sapiens), P49798 | Transcreener GDP fluorescence polarization, RGS4-accelerated GTP hydrolysis | Potency, µM (titrated, usually from 114 µM), without a hit: top-dose activity change, negative = inhibition, hits mostly inhibitors | 390,000 compounds, 0.039% hits; further: on the % scale 0 is the no-effect control and ±100 the full control effect; nearly all actives have a fitted effect of over 75% in size
# Target sequence (P49798 whole entry, looked up): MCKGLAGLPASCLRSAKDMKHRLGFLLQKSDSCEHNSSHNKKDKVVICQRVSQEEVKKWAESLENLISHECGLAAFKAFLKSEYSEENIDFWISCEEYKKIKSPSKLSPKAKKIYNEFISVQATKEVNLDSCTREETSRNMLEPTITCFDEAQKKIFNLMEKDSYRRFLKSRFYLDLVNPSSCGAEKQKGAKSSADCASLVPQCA
#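 MLSMR compounds (23 nl, pin-transferred) preincubated 10 min at room temperature with a 500nM (2x) first reagent, then RGS4 at 900nM (2x) plus Transcreener GDP mix added; fluorescence polarization (620/688 nm) read before and after 90 min at 30 °C.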
# KB-V1 MDR tox = qHTS assay for MDR1-selective chemotherapeutics: Primary screen using the drug-selected MDR subline cells KB-V1 | KB-V1 MDR cells viability, CellTiter-Glo, 72 h | Potency, µM (doses to about 46.1 µM), usual class: cytotoxic | 400,000 compounds, 3.4% hits | AID 1347076, 2019; further: on the % scale 0 is the no-effect control and ±100 the full control effect; nearly all actives have a fitted effect of over 60% in size
#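 In this primary screen, KB-V1 cells overexpressing P-gp are incubated with library compounds (lowest to highest concentration) for 72 h at 37 degrees C before a luminescent ATP viability read.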
# KB-3-1 tox = qHTS assay for MDR1-selective chemotherapeutics: Primary screen using the parental adenocarcinoma cell KB-3-1; KB-3-1 viability, CellTiter-Glo ATP luminescence, 72 h; Potency, µM (highest dose often 46.1 µM), actives largely listed as cytotoxic; 400,000 compounds, 1.4% hits; AID 1347075, 2019; further: on the % scale 0 is the no-effect control and ±100 the full control effect; nearly all actives have a fitted effect of over 60% in size
#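 Screening of KB-3-1 cells (DMEM, 10% FBS, phenol-red free) ran from lowest to highest compound concentration; after 72 h at 37 °C viability was read luminescently and curves fitted.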
# SW480 rerep = A quantitative high throughput screen for small molecules that induce DNA re-replication in SW480 colon adenocarcinoma cells | SW480 DNA re-replication, Hoechst DNA content imaging, 48 h | Potency, µM (doses to about 46.1 µM), for the others: at the top dose re-replication activation, usual class: activators | 340,000 compounds, 1.8% hits; further: % of control where 0% means no effect; nearly all actives have a fitted effect of over 55% in size
#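 First, 250 cells per well were seeded. Next, compound or vehicle (23 nL) was pinned in, plates sat 48 hr at 37 C. Finally Hoechst was added for 40 min before fluorescence scanning.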
# MCF10A rereplic = A quantitative high throughput screen for small molecules that induce DNA re-replication in MCF 10a normal breast cells; Potency, µM (titrated, usually from 46.1 µM), inactives show at the top dose activity, positive = re-replication, most hits filed as activators; 350,000 compounds, 2.9% hits; MCF 10A DNA re-replication, Hoechst nuclear intensity, 48 h; further: % of control where 0% means no effect; nearly all actives have a fitted effect of over 50% in size
# Starred values were filed as active, the others as inactive; i = inactive; ? = inconclusive; nt = no result shown; ! = a repeat was not active; [ ] = dose if it differs, or a comment. Shown are actives, neighbours in structure and some others; about 6.6% of the full set was active somewhere. Unless noted, the call rests on the fitted dose curve; in most records, active means well fitted curve in the direction sought with a large enough effect; inconclusive means small, poorly fitted or top-dose-only effect, or another doubt; inactive means no such curve, though single readings can be large; an effect the other way counts as inactive or inconclusive. Potency means the concentration at half of the fitted maximal effect.
SMILES,TSG101-PTAP inh,RGS4 inh,KB-V1 MDR tox,KB-3-1 tox,SW480 rerep,MCF10A rereplic
CN(c1cccc(Cl)c1)S(=O)(=O)c1cccc(C(=O)NCc2ccncc2)c1,-4%,3%,i,i,-4%,9%
O=C(NCCCN1CCOCC1)c1cc(-c2cccs2)on1,-13%,8%,i,i,-9%,7%
CCOc1ccc(/C=N/NC(=S)NC2CC3CC2C2C=CCC32)cc1 (configuration not stated),20%,-41%,i,i,10%,6.5µM*
CC(C)Oc1ccc(C(CCNCc2ccc(O)cc2)c2ccccc2)cc1 (configuration not stated),-2%,-21%,18µM*,?,18%,?
COC(=O)c1[nH]c2cc(OC)ccc2c1NC(=O)CN1CCN(c2cccc(C)c2)C(C)C1 (configuration not stated),-4%,-6%[11.4 µM],21µM*,?,15%,?
CCN(c1ccccc1)S(=O)(=O)c1ccc(C(=O)Nc2cccc(NC(C)=O)c2)cc1,-1%,7%,i,i,29%,5%
Cc1ccc(NC(=O)CSc2nnc(-c3cccs3)n2Cc2ccco2)cc1,-6%,-23%,i,i,3%,-3%
Cc1oc2ccc(O)c(CN(C)Cc3ccccc3)c2c1C(=O)Nc1cccc(Cl)c1C,nt,-11%,nt,nt,nt,nt
Cc1ccc2nc(-c3cccc(SC4CCCCC4)c3)c(NCc3ccccc3)n2c1,-12%,4%,?,?,?,18µM*
COc1ccc(N2CCN(C(=O)Cc3noc4ccc(C)cc34)CC2)cc1,nt,-24%,i,i,nt,nt
CCC1NC(=S)N(C2CCCCC2)C1=O (configuration not stated),-6%,0%,i,i,1%,0%
Cc1sc2nc(SCC(=O)OC(C)C)n(C)c(=O)c2c1C,-3%,-1%,15µM*,i,-9%,12%
CCCCNC(=O)c1cccc2c(=O)c(C)c(-c3ccccc3)oc12,-4%,2%,?,i,-3%,11%
CN(C1CCCCC1)S(=O)(=O)c1ccc(C(=O)N2CCN(c3nc4ccccc4s3)CC2)cc1,-5%,-28%,2.6µM*,i,-4%,10%
Cc1cccc(N2CCN(C(=O)Cn3cccc3C(=O)c3ccccc3)CC2)c1C,-2%,-24%,16µM*,?,?,?
S=c1[nH]nc(C2CCCCC2)n1/N=C/c1ccc(Br)cc1,-4%,-45%,i,i,-6%,?
O=C(Nc1c2c(nn1-c1ccc(F)cc1)CS(=O)(=O)C2)C12CC3CC(CC(C3)C1)C2,-4%,-17%,23µM*,i,2%,-3%
CCN1CCN(c2nc(Nc3cccc(C)c3)nc(N)c2[N+](=O)[O-])CC1,-2%,-14%,4.1µM*,i,0%,0%
CC(C)Cn1c(O)c(N=NC(=O)c2cccc(S(=O)(=O)N3CCCCC3)c2)c2ccccc21,-2%,1%,2.1µM*,?,?,?
COc1ccc(N(C(=O)CCl)C(C(=O)NC2CCCCC2)c2cccnc2)cc1 (configuration not stated),2%,-3%,21µM*,10µM*,?,18µM*
CCOC(=O)N1CCN(CC(O)COc2ccc(OC)cc2C(C)(C)C)CC1 (configuration not stated),-2%,-6%,3.7µM*,i,-2%,24%
CC(=O)c1cccc(CN2CCC(CO)(CCCc3ccccc3)CC2)c1,-6%,4%,?,i,-3%,12%
CCc1ccc2[nH]cc(S(=O)(=O)c3ccc(C)c(C)c3)c(=O)c2c1,0%,6%,i,i,-10%,27%
CC(=O)Nc1ccc2nc(CN3CCC(CO)(CCc4ccccc4)CC3)ccc2c1,-1%,-6%,i,i,0%,18µM*
Cn1nnnc1Sc1ncnc2scc(-c3cccc(S(C)(=O)=O)c3)c12,nt,-15%,?,21µM*,10%,4.6µM*
SMILES,TSG101-PTAP inh,RGS4 inh,KB-V1 MDR tox,KB-3-1 tox,SW480 rerep,MCF10A rereplic
CCCCC[C@@H](C)N1C[C@H](COCc2ccccc2)Oc2cc(N3CC[C@@H](N(C)C)C3)ccc2S1(=O)=O,nt,nt,16µM*,?,nt,nt
Oc1c(CN2CCN(c3ccccn3)CC2)cc(Cl)c2cccnc12,-4%,-38%,5.2µM*,?,7.3µM*,?
COc1ccc(N2CCN(C(c3ccccc3)c3sc4nc(-c5ccco5)nn4c3O)CC2)cc1 (configuration not stated),nt,-1%,nt,nt,nt,nt
COc1cc2c(NC3CCN(C(C)C)CC3)nc(N3CCCN(C)CC3)nc2cc1OCCCN(C)C,nt,nt,i,2.3µM*,nt,nt
O=C(NCC(=O)N(c1ccc(F)cc1)C(C(=O)NC1CCCCC1)c1cccnc1)c1ccco1 (configuration not stated),-2%,-53%,i,i,-3%,-4%
C#CCOc1nc2c(c(=O)n(C)c(=O)n2C)n1Cc1ccccc1,-2%,10%,i,i,-10%,10%
COc1ccc(C(=O)Nc2cc(-c3cccc(C)c3)nn2-c2ccccc2)cc1,nt,21%,i,i,nt,nt
CCOc1ccc(NC(=O)CN(C)C(=O)c2cccc3ccccc23)cc1OCC,-3%,24%,?,?,-4%,2%
O=C(C(=Cc1ccccc1)CN1CCCCC1)c1ccccc1,1%,-35%,?,5.2µM*,2.9µM*,0.65µM*
CC1CCN(C(=O)CCC(=O)Nc2nnc(C(F)(F)F)s2)CC1,-6%,-3%,?,i,-1%,-1%
O=C(Nc1ccc(N2CCCCC2)c(C(=O)O)c1)c1ccco1,-4%,-39%,i,i,-6%,-1%
Cc1c(C(=O)N(C)Cc2nc3ccccc3c(=O)[nH]2)oc2ccccc12,-4%,-9%,8.2µM*,18µM*,16µM*,10µM*
CC1(C)CC(=O)C=C(c2ccccc2-c2ccc3cc[nH]c3c2)C1=O,nt,nt,?,i,nt,nt
COCCc1nn2c(=O)cc(COC(=O)C(c3ccccc3)c3ccccc3)nc2s1,nt,-1%,i,i,nt,nt
CCc1ccc(CNC(=O)CSCc2cnn(-c3ccccc3)c2-n2cccc2)cc1,nt,3%,nt,nt,nt,nt
O=C(CCCOc1ccccc1)Nc1nc2ccccc2[nH]1,1%,-16%,i,i,7%,20%
O=C(NCC1(c2ccccc2)CCCC1)C(=O)Nc1cccc(Br)c1,nt,-10%,nt,nt,nt,nt
CCOc1ccc2nc(NC(=O)c3nc(SCc4ccccc4F)ncc3Cl)sc2c1,nt,-3%,i,i,nt,nt
COc1ccc2c(c1)NC(c1ccc(Cl)cc1)=NC(c1cccs1)=N2,nt,-9%,i,i,nt,nt
